Measured values: the supplement of paper PMC10338343
± gives the standard deviation.

How the values were obtained:
[1] = system: MILI (PIWIL2) piRISC loaded with L1MC piRNA (26 nt); experiment: pre-steady-state target cleavage rate (min^-1); guide: L1MC piRNA 5'p-UAACUAAAUACUAUGCAAGCUGUAGG; higher = faster piRNA-guided slicing of the target
Method in brief: (§1)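 Active affinity-purified piRISC (1 nM) loaded with one synthetic guide was mixed with a transcribed, DNA-blocked target RNA library (0.1 nM), with or without 500 nM GTSF1 partner protein, in HEPES–potassium acetate buffer at 33 °C for 0–8 or 0–960 min. Uncleaved targets were sequenced, normalised to depth and to weakly complementary targets, and pooled across three trials, with k3 capped at 0.0001 min^-1. The pre-steady-state cleavage rate was determined with a burst-and-steady-state fit.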

[2] = system: EfPiwi piRISC loaded with L1MC piRNA (26 nt); experiment: pre-steady-state target cleavage rate (min^-1); auxiliary factor: 500 nM Ephydatia muelleri Gtsf1; guide: L1MC piRNA 5'p-UAACUAAAUACUAUGCAAGCUGUAGG; MIWI and MILI are mouse PIWI proteins and EfPiwi is from a freshwater sponge; tags in brackets are library labels; higher = faster piRNA-guided slicing of the target
Method in brief: as §1

[3] = auxiliary factor: 500 nM mouse GTSF1
[4] = auxiliary factor: none (no GTSF1)

Row | Sequence | pre-steady-state target cleavage rate [1, 3] | pre-steady-state target cleavage rate [1, 4] | pre-steady-state target cleavage rate [2]
1 | UCCUGCAACAGGUUGCAUAGUAUUUAGUUA | 0.248 ± 0.022 | 0.00771 ± 0.0033 | 0.018 ± 0.0035
2 | UCCUGGAACUAGCUUGCAUAGUAUUUAGUUA | 0.132 ± 0.021 | 0.00841 ± 0.0027 | 0.0126 ± 0.0045
3 | UCCUGGAUGUCGAUGCAUAGUACUUAGUUA | 0.025 ± 0.0066 | 0.0058 ± 0.0019 | 0.00454 ± 0.0029
4 | UCCUGCUACAGCUUGCUUAGUAAUUAGUUA | 0.18 ± 0.018 | 0.00332 ± 0.0026 | 0.0139 ± 0.0051
5 | UCCUGCUAGAGCUUGCAUAGUAUAUAGUUA | 0.176 ± 0.02 | 0.00268 ± 0.0026 | 0.00471 ± 0.0017
6 | UCCUGGAUGUGCUUGCAUAGUAUUUAGUA | 0.111 ± 0.019 | 0.00483 ± 0.0024 | 0.00405 ± 0.002
7 | UCCUGCUACAGCUUGCAUAGUAUUUAGUGA | 0.193 ± 0.033 | 0.00299 ± 0.0027 | 0.00567 ± 0.0019
8 | UCCUGGAUGUGGUUGCAUAGUAUUUAGUAA | 0.0925 ± 0.021 | 0.0105 ± 0.0041 | 0.11 ± 0.056
9 | UCCUGGUAGAGCUUGCAUAGUAUUUUGUUA | 0.143 ± 0.03 | 0.00365 ± 0.003 | 0.00292 ± 0.0029
10 | UCCUGCUAUAGCUUGCAUAGUAUUUAGUUA | 0.221 ± 0.017 | 0.00678 ± 0.0018 | 0.014 ± 0.0046
11 | UCCUGGUACAGCAUGCAUAGUAUAUAGUUA | 0.241 ± 0.038 | 0.00583 ± 0.0028 | 0.00569 ± 0.0031
12 | UCCUGGAUGAGCUUGCAUAGUAAUUAGUUA | 0.184 ± 0.018 | 0.00598 ± 0.0024 | 0.0154 ± 0.0044
13 | UCCUGGAUGAGCAUGCAUAGUAUUUAGUAA | 0.21 ± 0.024 | 0.00494 ± 0.0024 | 0.00596 ± 0.0037
14 | UCCUCCUACAGCUUAGCAUAGUAUUUAGUUA | 0.314 ± 0.017 | 0.0112 ± 0.0024 | 0.0919 ± 0.025
15 | UCCUCCUACAGCUUGCAUAGUAUUUGGUUA | 0.279 ± 0.024 | 0.00706 ± 0.0026 | 0.00583 ± 0.0021
16 | UCCUCCUACAGCUUGCAUAGUAUUUAGUUC [g2:g26:cont:t1C] | 0.283 ± 0.016 | 0.0143 ± 0.0047 | 0.146 ± 0.035
17 | UCCUCGUACAGCUUGGAUAGUAUUUAGUUA | 0.265 ± 0.012 | 0.00962 ± 0.0023 | 0.0441 ± 0.0092
18 | UCCUGGAACUGCUAGCAUAGUAUUUAGUUA | 0.215 ± 0.015 | 0.00611 ± 0.0019 | 0.0171 ± 0.0058
19 | UCCUGGUACAGCUUGCAUAGUAUUUUAGUUA | 0.183 ± 0.021 | 0.0144 ± 0.0062 | 0.00849 ± 0.0042
20 | UCCUGGAUCAGCUUGGAUAGUAUUUAGUUA | 0.185 ± 0.013 | 0.00786 ± 0.0022 | 0.0092 ± 0.0025
21 | UCCUGGAAGAGCUUGCAUAGUAUUAAGUUA | 0.21 ± 0.023 | 0.00346 ± 0.0028 | 0.00519 ± 0.0018
22 | UCCUGGAAGCAGCUUGCAUAGUAUUUAGUUA | 0.259 ± 0.016 | 0.0136 ± 0.0032 | 0.0569 ± 0.013
23 | UCCUCCUACGAGCUUGCAUAGUAUUUAGUUA | 0.163 ± 0.018 | 0.00585 ± 0.0022 | 0.0144 ± 0.0051
24 | UCCUGGAACAGCUUGCAUACUAUUUAGUUA | 0.0842 ± 0.014 | 0.00298 ± 0.0025 | 0.00571 ± 0.0014
25 | UCCUGCUUCAGCUAGCAUAGUAUUUAGUUA | 0.322 ± 0.02 | 0.00715 ± 0.0018 | 0.0566 ± 0.015
26 | UCCUGGAUCAUGCUUGCAUAGUAUUUAGUUA | 0.18 ± 0.019 | 0.00983 ± 0.0024 | 0.0911 ± 0.025

Row | Sequence | pre-steady-state target cleavage rate [1, 3] | pre-steady-state target cleavage rate [1, 4] | pre-steady-state target cleavage rate [2]
27 | UCCUGGUUCAGCUUGCAUAGUAUAUAGUUA | 0.198 ± 0.034 | 0.0112 ± 0.0032 | 0.00607 ± 0.0027
28 | UCCUGGUACAGUUGCAUAGUAUUUAGUUA | 0.227 ± 0.023 | 0.0115 ± 0.003 | 0.0124 ± 0.0051
29 | UCCUGGAUGUGCUUACAUAGUAUUUAGUUA | 0.122 ± 0.015 | 0.0117 ± 0.0028 | 0.0113 ± 0.0041
30 | UCCUGCUACAGCUUGCUUACUAUUUAGUUA | 0.114 ± 0.016 | 0.00371 ± 0.0023 | 0.0113 ± 0.005
31 | UCCUGGUACACUUGCAUAGUAUUUAGUUA | 0.188 ± 0.024 | 0.00665 ± 0.0026 | 0.00407 ± 0.0024
32 | UCCUGGAUGUCGUUUGCAUAGUAUUUAGUUA | 0.13 ± 0.013 | 0.00976 ± 0.0036 | 0.0445 ± 0.013
33 | UCCUGGAUGAGCUUGCAUAGUAUGUUAGUUA | 0.157 ± 0.021 | 0.0093 ± 0.0029 | 0.00879 ± 0.0036
34 | UCCUGCUACAGCAUGCAUUGUAUUUAGUUA | 0.213 ± 0.02 | 0.00734 ± 0.0026 | 0.0119 ± 0.0032
35 | UCCUGGAUGAGCUUGCAUAGUAUUUAGUUUA | 0.184 ± 0.02 | 0.0105 ± 0.0031 | 0.0215 ± 0.0067
36 | UCCUGGAUGAGCUUGCGUAGUAUUUAGUUA | 0.119 ± 0.016 | 0.0108 ± 0.0025 | 0.00425 ± 0.0038
37 | UCCUGGAUGAGCUUGCAUAGUAUGUAGUUA | 0.162 ± 0.033 | 0.0043 ± 0.003 | 0.0135 ± 0.0044
38 | UCCUGCUAGAGCUUGCAUAGUAUUUAGUUA | 0.198 ± 0.017 | 0.00605 ± 0.0021 | 0.00838 ± 0.0023
39 | UCCUGCUACAGCUUGCAAUGUAUUUAGUUA | 0.0986 ± 0.014 | 0.00809 ± 0.002 | 0.00312 ± 0.0024
40 | UCCUGGAUGUGCUUGCAUAGUAUUUAGUUA [g2:g20:cont:t1A] | 0.142 ± 0.013 | 0.00984 ± 0.0023 | 0.015 ± 0.0046
41 | UCCUGGAUCAGCUAGGAUAGUAUUUAGUUA | 0.178 ± 0.013 | 0.00609 ± 0.0017 | 0.00257 ± 0.002
42 | UCCUGGAUCAGCUUGCAUAGUAUUUAGUGUA | 0.271 ± 0.023 | 0.00832 ± 0.0026 | 0.0168 ± 0.0061
43 | UCCUGGAUGUGCAUGCAUAGUAUUUAGAAA | 0.0733 ± 0.013 | 0.00295 ± 0.0029 | 0.00304 ± 0.0022
44 | UCCUGGAUCUGCUAGCAUAGUAUUUAGUUA | 0.168 ± 0.014 | 0.00596 ± 0.0019 | 0.0121 ± 0.0038
45 | UCCUGGAUCACGUUGCAUAGUAUUUAGUUA | 0.206 ± 0.019 | 0.00683 ± 0.0026 | 0.0686 ± 0.017
46 | UCCUGGAUCAGCUAUGCAUAGUAUUUAGUUA | 0.281 ± 0.019 | 0.0057 ± 0.0026 | 0.106 ± 0.02
47 | UCCUGGAUGUCGUUGCAUAGUAUUUAGUUA [g2:g18:cont:t1A] | 0.164 ± 0.013 | 0.0106 ± 0.0029 | 0.00621 ± 0.0026
48 | UCCUCCUAGAGCUUGCAUAGUAAUUAGUUA | 0.264 ± 0.029 | 0.00317 ± 0.0031 | 0.011 ± 0.0039
49 | UCCUGCUUCAGCUUGCAUAGUAUUUUGUUA | 0.144 ± 0.025 | 0.00322 ± 0.0024 | 0.00635 ± 0.0022
50 | UCCUGCUACAGCUUGCUAAGUAUUUAGUUA | 0.176 ± 0.018 | 0.00399 ± 0.0022 | 0.00353 ± 0.0029
51 | UCCUCCUACAGCUUGCAUAGUAUUAAGUUA | 0.178 ± 0.026 | 0.00415 ± 0.0024 | 0.00589 ± 0.0029
